Drawing on ChEMBL document CHEMBL1961873, “Compounds: GSK PKIS; Assays: Nanosyn kinase panel” (2012), this text covers inhibition for two molecules.

The target of test [1] is T1, Inhibitor of nuclear factor kappa-B kinase subunit epsilon (Homo sapiens) (UniProt Q14164).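 Note: reported values are averaged percent inhibition figures against human IKKε.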
T1 sequence (whole entry): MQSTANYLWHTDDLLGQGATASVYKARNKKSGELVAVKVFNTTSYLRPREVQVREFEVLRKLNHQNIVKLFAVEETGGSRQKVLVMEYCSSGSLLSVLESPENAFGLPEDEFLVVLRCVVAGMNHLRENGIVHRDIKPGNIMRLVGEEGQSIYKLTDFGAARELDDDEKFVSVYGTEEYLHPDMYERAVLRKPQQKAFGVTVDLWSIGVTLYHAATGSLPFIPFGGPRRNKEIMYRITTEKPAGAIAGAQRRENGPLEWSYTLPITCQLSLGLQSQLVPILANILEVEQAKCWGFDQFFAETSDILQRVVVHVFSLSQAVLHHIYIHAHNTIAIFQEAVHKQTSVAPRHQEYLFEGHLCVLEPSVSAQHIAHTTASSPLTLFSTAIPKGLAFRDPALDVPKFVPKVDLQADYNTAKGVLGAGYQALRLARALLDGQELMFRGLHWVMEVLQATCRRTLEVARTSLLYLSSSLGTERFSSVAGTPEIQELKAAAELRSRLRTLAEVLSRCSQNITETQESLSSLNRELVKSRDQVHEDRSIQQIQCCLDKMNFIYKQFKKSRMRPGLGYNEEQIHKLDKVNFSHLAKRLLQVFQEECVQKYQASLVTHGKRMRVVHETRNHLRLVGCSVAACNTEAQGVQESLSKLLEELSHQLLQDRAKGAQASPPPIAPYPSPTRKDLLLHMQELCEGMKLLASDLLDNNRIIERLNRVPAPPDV
To be noted: at 1 µM.

For test [2], the target named is T2, Serine/threonine-protein kinase Nek1 (Homo sapiens) (UniProt Q96PY6).
T2 sequence (whole entry): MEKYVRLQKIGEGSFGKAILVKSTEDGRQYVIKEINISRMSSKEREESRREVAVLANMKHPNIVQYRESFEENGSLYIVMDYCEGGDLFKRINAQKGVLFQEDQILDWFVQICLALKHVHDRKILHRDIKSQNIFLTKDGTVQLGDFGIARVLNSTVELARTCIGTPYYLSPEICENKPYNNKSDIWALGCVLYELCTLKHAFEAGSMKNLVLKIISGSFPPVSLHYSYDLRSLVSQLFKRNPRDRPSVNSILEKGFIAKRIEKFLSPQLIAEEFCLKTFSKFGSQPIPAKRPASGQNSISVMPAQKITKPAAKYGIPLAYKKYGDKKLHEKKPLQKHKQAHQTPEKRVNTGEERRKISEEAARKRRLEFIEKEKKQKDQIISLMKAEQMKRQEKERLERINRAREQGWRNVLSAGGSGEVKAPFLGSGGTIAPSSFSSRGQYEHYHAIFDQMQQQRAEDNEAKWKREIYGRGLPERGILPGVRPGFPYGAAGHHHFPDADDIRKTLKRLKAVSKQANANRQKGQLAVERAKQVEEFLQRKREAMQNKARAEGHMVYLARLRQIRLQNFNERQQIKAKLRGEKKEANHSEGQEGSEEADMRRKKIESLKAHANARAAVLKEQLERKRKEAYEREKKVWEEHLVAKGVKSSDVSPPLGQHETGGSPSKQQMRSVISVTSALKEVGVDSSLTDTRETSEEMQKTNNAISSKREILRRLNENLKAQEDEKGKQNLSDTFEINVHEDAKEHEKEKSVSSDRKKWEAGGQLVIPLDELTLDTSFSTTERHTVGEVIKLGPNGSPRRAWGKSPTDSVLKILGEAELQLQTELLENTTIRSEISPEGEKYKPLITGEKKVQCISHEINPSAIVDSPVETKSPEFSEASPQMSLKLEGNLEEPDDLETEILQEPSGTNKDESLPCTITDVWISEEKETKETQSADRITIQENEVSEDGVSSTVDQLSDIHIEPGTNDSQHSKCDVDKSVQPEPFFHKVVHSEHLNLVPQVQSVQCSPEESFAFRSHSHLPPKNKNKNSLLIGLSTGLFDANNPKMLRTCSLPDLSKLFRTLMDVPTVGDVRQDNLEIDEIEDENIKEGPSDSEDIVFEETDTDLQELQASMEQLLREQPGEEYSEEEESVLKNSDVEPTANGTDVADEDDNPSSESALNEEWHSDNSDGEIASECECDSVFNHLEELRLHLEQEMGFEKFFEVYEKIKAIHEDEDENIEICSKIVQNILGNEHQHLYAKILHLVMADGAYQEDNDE
The following applies: at 0.1 µM.

The target of test [3] is T2, Serine/threonine-protein kinase Nek1 (Homo sapiens). The following applies: at 1 µM.
Test [4] has as its target T3, Serine/threonine-protein kinase Nek2 (Homo sapiens) (UniProt P51955).
T3 sequence (whole entry): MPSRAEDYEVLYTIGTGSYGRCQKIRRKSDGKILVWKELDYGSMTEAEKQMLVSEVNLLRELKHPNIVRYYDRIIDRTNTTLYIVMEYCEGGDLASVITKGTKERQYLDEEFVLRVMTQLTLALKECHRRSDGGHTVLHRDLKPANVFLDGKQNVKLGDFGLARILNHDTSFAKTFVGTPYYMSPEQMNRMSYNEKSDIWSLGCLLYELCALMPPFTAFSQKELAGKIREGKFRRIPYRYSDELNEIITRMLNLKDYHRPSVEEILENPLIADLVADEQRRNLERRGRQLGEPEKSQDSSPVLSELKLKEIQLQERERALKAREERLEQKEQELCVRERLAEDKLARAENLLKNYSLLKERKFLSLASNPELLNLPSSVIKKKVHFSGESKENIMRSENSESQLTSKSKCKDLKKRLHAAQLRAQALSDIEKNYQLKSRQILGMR
To be noted: at 0.1 µM.

Test [5] addresses T3, Serine/threonine-protein kinase Nek2 (Homo sapiens). To be noted: at 1 µM.
For test [6], the target named is Serine/threonine-protein kinase Nek6 (Homo sapiens) (UniProt Q9HC98). The following applies: at 0.1 µM.
Test [7] has the same target. The following applies: at 1 µM.
Test [8] concerns the target Serine/threonine-protein kinase Nek7 (Homo sapiens) (UniProt Q8TDX7). To be noted: at 0.1 µM.
Test [9] has the same target. To be noted: at 1 µM.
Test [10] has as its target T4, Serine/threonine-protein kinase Nek9 (Homo sapiens) (UniProt Q8TD19).
T4 sequence (whole entry): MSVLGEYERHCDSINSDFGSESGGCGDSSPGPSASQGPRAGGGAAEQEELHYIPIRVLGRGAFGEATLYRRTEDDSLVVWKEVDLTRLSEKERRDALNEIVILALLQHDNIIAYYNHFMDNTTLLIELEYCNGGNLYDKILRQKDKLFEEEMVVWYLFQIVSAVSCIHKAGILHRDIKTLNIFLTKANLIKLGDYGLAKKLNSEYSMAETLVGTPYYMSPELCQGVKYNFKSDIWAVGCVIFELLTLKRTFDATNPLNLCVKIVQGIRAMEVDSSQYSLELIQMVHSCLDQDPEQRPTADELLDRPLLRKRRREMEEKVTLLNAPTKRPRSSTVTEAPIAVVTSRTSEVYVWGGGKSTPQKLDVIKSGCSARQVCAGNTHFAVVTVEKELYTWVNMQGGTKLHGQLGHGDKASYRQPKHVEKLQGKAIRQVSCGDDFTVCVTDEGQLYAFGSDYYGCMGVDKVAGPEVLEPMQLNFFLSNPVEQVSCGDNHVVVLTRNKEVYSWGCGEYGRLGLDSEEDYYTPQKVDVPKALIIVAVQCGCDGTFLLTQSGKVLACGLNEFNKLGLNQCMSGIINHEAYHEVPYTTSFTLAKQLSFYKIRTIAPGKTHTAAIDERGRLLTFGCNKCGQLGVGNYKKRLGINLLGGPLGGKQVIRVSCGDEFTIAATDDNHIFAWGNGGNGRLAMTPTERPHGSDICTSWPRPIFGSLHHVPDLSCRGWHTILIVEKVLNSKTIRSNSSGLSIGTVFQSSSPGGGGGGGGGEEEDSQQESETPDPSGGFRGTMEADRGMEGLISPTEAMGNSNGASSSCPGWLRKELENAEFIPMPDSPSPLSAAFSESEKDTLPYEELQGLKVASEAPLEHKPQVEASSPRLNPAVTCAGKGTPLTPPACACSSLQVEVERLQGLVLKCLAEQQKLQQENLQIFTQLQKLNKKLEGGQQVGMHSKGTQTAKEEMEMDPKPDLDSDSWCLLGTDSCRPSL
The following applies: at 0.1 µM.

The target of test [11] is T4, Serine/threonine-protein kinase Nek9 (Homo sapiens). The following applies: at 1 µM.
Test [12] deals with Serine/threonine-protein kinase PLK1 (Homo sapiens) (UniProt P53350). The following applies: at 0.1 µM.
Test [13] shares this target. To be noted: at 1 µM.
The target of test [14] is T5, Dual specificity protein kinase TTK (Homo sapiens) (UniProt P33981).
T5 sequence (whole entry): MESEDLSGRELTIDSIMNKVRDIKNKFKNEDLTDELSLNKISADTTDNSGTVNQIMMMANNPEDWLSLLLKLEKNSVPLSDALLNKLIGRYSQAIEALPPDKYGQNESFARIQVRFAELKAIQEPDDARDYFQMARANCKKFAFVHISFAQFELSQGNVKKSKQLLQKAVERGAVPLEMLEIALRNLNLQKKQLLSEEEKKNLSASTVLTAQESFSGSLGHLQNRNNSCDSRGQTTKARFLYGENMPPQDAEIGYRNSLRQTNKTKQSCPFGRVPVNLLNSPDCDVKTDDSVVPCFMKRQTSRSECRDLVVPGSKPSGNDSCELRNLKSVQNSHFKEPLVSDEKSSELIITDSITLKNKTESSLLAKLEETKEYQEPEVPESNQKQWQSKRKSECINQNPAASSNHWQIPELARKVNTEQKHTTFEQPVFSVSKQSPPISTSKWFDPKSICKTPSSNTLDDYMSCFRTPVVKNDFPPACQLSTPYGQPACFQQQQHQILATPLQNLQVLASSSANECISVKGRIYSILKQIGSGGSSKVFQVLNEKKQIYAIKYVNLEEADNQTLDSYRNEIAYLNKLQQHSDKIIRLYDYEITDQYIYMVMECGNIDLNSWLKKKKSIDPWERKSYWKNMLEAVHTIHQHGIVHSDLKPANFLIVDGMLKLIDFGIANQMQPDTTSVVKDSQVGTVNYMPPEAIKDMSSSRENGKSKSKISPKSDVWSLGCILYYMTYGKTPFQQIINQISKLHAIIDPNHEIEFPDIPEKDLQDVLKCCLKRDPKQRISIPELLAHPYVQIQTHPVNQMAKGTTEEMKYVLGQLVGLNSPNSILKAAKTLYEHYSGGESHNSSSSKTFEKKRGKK
To be noted: at 0.1 µM.

Test [15] has as its system T6, Receptor-type tyrosine-protein kinase FLT3 (Homo sapiens), P36888 [D835Y].
T6 sequence (whole entry): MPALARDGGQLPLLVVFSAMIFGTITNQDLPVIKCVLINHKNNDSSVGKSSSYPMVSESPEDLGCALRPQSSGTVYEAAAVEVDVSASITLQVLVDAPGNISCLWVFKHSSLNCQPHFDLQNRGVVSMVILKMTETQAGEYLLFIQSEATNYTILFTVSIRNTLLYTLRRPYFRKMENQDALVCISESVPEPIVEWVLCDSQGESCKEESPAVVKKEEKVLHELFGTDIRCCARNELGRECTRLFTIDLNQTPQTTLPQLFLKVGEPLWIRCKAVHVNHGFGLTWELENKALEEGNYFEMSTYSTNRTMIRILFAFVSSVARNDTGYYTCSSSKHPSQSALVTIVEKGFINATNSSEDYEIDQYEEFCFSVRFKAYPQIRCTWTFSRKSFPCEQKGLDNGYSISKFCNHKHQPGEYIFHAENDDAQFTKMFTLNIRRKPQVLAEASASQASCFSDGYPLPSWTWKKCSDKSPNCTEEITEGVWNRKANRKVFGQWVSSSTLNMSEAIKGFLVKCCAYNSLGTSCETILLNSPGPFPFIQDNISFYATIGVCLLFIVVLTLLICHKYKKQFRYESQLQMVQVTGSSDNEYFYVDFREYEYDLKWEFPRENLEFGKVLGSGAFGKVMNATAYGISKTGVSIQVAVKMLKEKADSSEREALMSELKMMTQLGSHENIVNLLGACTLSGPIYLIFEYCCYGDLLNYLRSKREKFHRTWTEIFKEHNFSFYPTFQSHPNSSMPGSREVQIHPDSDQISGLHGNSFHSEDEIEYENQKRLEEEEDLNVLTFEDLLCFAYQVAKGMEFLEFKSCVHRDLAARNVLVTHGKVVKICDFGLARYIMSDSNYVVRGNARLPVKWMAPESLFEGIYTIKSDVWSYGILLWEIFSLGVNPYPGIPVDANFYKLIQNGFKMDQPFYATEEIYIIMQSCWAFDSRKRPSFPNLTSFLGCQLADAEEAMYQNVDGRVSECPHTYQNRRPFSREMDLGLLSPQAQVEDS
To be noted: at 1 µM.

For test [16], the target named is Vascular endothelial growth factor receptor 3 (Homo sapiens) (UniProt P35916). The following applies: at 0.1 µM.
The target is the same in test [17]. To be noted: at 1 µM.
In test [18] the target is Macrophage colony-stimulating factor 1 receptor (Homo sapiens) (UniProt P07333). To be noted: at 0.1 µM.
The target is the same in test [19]. The following applies: at 1 µM.
In test [20] the target is Tyrosine-protein kinase Fyn (Homo sapiens) (UniProt P06241). To be noted: at 0.1 µM.

The inhibition is the relative decrease from the control value, in per cent.

Sequence of Serine/threonine-protein kinase Nek6 (Homo sapiens) (Q9HC98 whole entry): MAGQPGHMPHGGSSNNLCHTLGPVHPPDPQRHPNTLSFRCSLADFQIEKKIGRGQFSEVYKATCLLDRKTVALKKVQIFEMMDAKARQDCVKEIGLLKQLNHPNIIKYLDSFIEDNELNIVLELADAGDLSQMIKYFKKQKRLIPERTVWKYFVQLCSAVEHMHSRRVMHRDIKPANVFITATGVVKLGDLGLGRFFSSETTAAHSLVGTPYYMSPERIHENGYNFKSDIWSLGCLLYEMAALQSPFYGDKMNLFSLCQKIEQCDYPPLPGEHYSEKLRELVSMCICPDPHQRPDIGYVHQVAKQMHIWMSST
Sequence of Vascular endothelial growth factor receptor 3 (Homo sapiens) (P35916 whole entry): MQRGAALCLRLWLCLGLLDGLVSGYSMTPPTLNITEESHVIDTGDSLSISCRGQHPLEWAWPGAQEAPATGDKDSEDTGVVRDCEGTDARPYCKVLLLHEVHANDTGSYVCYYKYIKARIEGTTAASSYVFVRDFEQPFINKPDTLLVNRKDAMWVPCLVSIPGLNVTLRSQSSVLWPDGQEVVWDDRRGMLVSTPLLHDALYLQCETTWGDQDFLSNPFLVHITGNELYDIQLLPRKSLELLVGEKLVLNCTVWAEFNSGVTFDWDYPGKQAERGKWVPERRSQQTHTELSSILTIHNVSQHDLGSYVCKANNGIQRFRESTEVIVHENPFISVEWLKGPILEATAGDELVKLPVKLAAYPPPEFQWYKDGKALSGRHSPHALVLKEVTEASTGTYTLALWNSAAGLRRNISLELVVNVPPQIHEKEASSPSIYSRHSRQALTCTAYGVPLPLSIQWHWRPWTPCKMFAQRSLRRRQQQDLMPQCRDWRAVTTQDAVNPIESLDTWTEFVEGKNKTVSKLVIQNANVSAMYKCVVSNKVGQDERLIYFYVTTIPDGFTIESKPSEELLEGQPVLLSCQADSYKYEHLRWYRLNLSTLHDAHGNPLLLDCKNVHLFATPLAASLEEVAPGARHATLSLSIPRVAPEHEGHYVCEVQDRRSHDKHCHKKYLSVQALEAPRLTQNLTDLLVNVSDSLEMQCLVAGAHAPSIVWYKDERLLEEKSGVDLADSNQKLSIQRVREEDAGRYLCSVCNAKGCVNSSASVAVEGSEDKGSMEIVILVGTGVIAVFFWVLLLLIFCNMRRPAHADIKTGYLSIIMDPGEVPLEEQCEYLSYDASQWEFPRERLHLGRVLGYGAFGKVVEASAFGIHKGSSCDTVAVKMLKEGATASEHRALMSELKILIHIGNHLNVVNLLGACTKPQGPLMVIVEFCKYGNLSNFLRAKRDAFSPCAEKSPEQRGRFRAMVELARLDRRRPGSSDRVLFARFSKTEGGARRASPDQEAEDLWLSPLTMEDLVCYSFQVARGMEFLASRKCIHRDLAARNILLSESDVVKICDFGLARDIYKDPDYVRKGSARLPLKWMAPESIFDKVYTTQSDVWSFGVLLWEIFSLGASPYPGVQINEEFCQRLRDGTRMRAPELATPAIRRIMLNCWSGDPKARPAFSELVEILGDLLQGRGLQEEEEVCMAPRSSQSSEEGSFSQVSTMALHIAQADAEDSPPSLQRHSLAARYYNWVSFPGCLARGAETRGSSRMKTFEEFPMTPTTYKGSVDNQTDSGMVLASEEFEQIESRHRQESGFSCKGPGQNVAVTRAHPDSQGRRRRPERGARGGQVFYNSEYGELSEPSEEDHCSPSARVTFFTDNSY
Sequence of Serine/threonine-protein kinase PLK1 (Homo sapiens) (P53350 whole entry): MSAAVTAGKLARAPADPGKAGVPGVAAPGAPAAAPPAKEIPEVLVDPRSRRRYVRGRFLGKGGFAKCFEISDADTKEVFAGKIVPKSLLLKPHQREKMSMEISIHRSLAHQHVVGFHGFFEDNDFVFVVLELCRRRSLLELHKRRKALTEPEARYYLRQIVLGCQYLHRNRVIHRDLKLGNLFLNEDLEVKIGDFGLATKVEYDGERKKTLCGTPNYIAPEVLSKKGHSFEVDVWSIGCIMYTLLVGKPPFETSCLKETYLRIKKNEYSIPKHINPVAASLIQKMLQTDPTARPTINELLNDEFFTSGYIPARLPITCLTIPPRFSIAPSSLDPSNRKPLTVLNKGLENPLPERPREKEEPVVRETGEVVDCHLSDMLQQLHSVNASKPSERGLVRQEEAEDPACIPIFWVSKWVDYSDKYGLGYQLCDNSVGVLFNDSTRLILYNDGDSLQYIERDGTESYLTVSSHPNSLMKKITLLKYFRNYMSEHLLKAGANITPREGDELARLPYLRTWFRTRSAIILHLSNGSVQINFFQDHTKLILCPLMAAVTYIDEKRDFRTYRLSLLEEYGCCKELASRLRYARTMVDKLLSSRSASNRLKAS
Sequence of Macrophage colony-stimulating factor 1 receptor (Homo sapiens) (P07333 whole entry): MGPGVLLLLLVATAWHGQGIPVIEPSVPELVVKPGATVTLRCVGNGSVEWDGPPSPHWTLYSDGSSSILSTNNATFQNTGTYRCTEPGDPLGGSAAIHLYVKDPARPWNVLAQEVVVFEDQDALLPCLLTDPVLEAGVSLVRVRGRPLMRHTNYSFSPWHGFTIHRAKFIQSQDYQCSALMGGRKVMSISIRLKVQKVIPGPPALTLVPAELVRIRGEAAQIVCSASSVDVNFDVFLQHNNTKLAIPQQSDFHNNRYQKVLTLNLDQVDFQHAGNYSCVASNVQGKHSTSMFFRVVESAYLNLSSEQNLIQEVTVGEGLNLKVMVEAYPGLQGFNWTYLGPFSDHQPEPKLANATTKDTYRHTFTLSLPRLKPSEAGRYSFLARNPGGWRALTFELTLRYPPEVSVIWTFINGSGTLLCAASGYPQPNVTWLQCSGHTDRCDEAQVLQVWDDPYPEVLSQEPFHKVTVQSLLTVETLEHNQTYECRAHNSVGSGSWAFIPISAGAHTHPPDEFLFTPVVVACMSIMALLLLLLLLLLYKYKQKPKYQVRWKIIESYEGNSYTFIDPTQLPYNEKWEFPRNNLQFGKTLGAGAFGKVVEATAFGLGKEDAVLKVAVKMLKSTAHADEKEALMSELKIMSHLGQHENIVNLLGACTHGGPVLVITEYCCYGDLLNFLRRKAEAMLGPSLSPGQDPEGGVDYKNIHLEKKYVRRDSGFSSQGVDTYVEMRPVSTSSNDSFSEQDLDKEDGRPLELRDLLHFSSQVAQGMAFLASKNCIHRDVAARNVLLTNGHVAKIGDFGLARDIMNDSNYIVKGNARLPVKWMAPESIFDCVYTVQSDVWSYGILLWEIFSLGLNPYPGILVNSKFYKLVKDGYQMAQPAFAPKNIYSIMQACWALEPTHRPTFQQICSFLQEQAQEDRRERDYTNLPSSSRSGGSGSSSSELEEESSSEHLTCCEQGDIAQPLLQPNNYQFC
Sequence of Serine/threonine-protein kinase Nek7 (Homo sapiens) (Q8TDX7 whole entry, looked up): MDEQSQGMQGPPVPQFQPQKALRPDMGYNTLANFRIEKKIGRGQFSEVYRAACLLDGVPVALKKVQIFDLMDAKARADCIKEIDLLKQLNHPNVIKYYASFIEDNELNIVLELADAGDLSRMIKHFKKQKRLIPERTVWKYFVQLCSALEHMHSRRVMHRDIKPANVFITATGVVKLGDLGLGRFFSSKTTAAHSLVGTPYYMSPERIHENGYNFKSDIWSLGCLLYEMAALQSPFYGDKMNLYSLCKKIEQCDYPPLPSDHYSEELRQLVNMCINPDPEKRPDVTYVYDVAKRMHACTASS
Sequence of Tyrosine-protein kinase Fyn (Homo sapiens) (P06241 2-537 limits assumed): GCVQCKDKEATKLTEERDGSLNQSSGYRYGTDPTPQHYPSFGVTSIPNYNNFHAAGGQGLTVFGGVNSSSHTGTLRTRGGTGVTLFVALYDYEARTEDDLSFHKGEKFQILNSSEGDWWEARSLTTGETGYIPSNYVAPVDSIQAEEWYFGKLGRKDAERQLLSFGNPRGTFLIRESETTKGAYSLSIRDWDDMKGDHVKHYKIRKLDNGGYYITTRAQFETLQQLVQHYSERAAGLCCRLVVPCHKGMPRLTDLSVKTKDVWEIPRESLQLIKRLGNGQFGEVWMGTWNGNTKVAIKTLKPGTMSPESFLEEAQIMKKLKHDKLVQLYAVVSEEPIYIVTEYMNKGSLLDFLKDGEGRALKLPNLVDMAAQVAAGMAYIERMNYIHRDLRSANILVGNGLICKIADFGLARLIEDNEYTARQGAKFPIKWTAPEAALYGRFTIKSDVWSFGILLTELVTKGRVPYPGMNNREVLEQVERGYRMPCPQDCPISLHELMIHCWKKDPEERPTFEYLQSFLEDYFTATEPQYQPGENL

Consider `Cc1ccc(NC(=O)c2ccoc2)cc1-c1ccc(C(=O)NCC2CC2)cc1`, for which the inhibition stood at 2.47% in test [1]; 1.2% in test [2]; 0.36% in [3]; 3.49% in test [4]; 3.48% in [5]; 2.49% in test [6]. The inhibition in test [7] is 0.14%; in test [8], 0.66%; in [9], 1.16%; in test [10], 5.95%; in [11], 4.64%; in [12] it was 2.06%. The inhibition in test [13] is -0.9%; in test [14], 4.04%; in test [15], 5.74%; in test [16] it was 0.17%; in test [17] it was 6.22%; in test [18] it was -2.68%. Moreover, the inhibition in [19] came out at 2.71%; in test [20], 0.65%.
Regarding `Fc1ccc(-c2ncn(C3CCNCC3)c2-c2ccnc(Oc3ccc(Oc4ccccc4)cc3)n2)cc1`, the inhibition is 6.34% in test [1]; 1.09% in test [2]; 1.58% in test [3]; 5.87% in test [4]; 3.38% in test [5]; -2.46% in test [6]. In addition, the inhibition came to 2.86% in test [7]; 3.94% in test [8]; 9.34% in [9]; 4.61% in test [10]; 4.8% in test [11]; 4.45% in test [12]. In addition, the inhibition in [13] was 6.8%; in [14] it was 6.67%; in [15] it was -1.89%; in [16], 3.28%; in test [17], 1.1%; in test [18] it was 2.27%. Besides, the inhibition came out at 3.02% in test [19] and 2.65% in [20].
